From PubChem BioAssay AID2685 (National Center for Advancing Translational Sciences (NCATS), 2010) come the findings set out here.

In all, about 320,000 compounds went through this assay and about 2,100 (0.66%) were called active. Another 53% or so got no clear call; they are omitted. The call rests on the fitted dose curve; in most records, active means well fitted inhibition curve with a large enough effect in the signal ratio, with a control signal flat (not every such curve was filed as active); inconclusive means small, poorly fitted or top-dose-only effect, or effect the other way, or a change in a side signal; inactive means flat fitted curve, though single readings scatter; the % refers to the signal ratio. The full list was thinned out, with actives kept by preference.
Potency means the concentration at half of the fitted maximal effect.

The nature of this test: qHTS Assay for Lipid Storage Modulators in Drosophila S3 Cells.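 On cell number change: cells counted by Cell Tracker Red CMTPX staining in the red channel.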 The note with it: BODIPY lipid droplet fluorescence, 18-24 h, cells fed with added oleic acid; cell number change: measured here: cell count max response; series mostly up to 46.1 µM. In outline:
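Laser-scanning cytometry quantifies lipid droplet accumulation (500–530 nm total intensity; droplet/cell object ratio) in oleic acid-fed (400 uM added) Drosophila S3 cells treated with a concentration series. 20 uM Triacsin C defined 100% inhibition.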
For orientation: qHTS replaces the single test concentration by a dilution series.
With `CCN(CC(=O)Nc1ccccc1OC)C(=O)C1CCC1`, the Potency entry was “inactive” and the cell number change is 0.934%.
Turning to `O=C(O)c1cnn(-c2ccccc2)c1-c1ccncc1`, the Potency result is “inactive”.
Turning to `Cc1cccc(NC(=O)CSc2nc3ccccc3nc2N2CC(C)OC(C)C2)c1` (centres undefined), the Potency entry was “inactive” and the cell number change amounted to 8.93%.
For `C/C(N)=C(/C#N)C(=O)CSc1nnc(-c2ccc3c(c2)OCO3)o1`, in that order: “inactive” and 22.5%.
Take `Cc1ccc(C(=O)Nc2nc(-c3ccccn3)cs2)s1`: the Potency is 2.06 µM (active) and the cell number change was -8.64%.
On to `CCCOc1ccc(/C=C2\SC(N)=NC2=O)cc1OC`, for which the Potency result is “inactive” and the cell number change came to 8.06%.
In the same order, the values of `FC(F)(F)c1cc(C(F)(F)F)c2ccc(N3CCN(c4ncccn4)CC3)nc2n1` are “inactive” and 9.76%.
As to `O=C(N/N=C/c1cn(-c2ccccc2)nc1-c1ccccc1)c1ccco1`, the Potency entry was “inactive”.
With `c1ccc(CCNc2nc3ccccc3n3nnnc23)cc1`, the Potency result is “inactive” and the cell number change amounted to -15.6%.
Regarding `O=C(NC(=S)Nc1ccc(S(=O)(=O)Nc2nccs2)cc1)c1ccccc1F`, the Potency entry is “inactive” and the cell number change worked out at 13%.
For `Cc1ccc(S(=O)(=O)Nc2ccc3nc(C)sc3c2)c(C)c1`, in that order: 10.3 µM (active) and 24.9%.
Take `Cc1ccc(C(=O)Nc2ccc(N3CCN(C)CC3)cc2)cc1C`: the Potency result is “inactive” and the cell number change came out at 4.5%.
Take `COc1ccc(C(=O)N/N=C(\C)CC(=O)Nc2cccc(C(F)(F)F)c2)cc1`: the Potency result is “inactive” and the cell number change is -2.05%.
In the same order, the values of `S=C1NC2=C(CCCC2)C2(CCCCC2)N1` are “inactive” and 0.876%.
For the compound `O=S(=O)(NC(=NCCc1ccc(Cl)cc1)c1ccccc1Cl)c1cccs1`, the Potency result is “inactive” and the cell number change is 1.69%.
Consider `Cc1ccc(S(=O)(=O)NNC(=O)C2CCN(S(=O)(=O)c3ccc(C)cc3)CC2)cc1`, for which the Potency entry was “inactive” and the cell number change came out at 1.57%.
In the same order, the values of `COCc1ccc(C(=O)Nc2ccccc2C(=O)NCc2cccnc2)cc1` are “inactive” and 10.3%.
On to `Cc1oc(-c2ccccc2F)nc1CN1CCC(C(=O)NCc2cccnc2)CC1`, for which the Potency entry is “inactive” and the cell number change came out at 15.7%.
On to `Cc1ccc(S(=O)(=O)NCCC(=O)NCCCSc2ccccc2)cc1`, for which the Potency was 16.4 µM (active) and the cell number change was -14.6%.
In the same order, the values of `COc1ccc(OC)c(NC(=O)CCN2CCN(Cc3ccccc3)CC2)c1` are “inactive” and -0.977%.
As to `NC(=O)CC(NC(=O)Cc1ccc(Br)cc1)c1ccc(NCCc2ccc(Cl)cc2)c([N+](=O)[O-])c1` (centres undefined), the Potency entry was “inactive” and the cell number change was -9.69%.
With `O=C(CN1C(=O)NC2(CCc3ccccc32)C1=O)c1ccc(Br)s1` (centres undefined), the Potency is 4.11 µM (active) and the cell number change was 10.8%.
As to `COCCCNC(=O)CC(NS(=O)(=O)c1ccc(C)cc1)c1ccco1` (centres undefined), the Potency result was “inactive” and the cell number change was 0.789%.
In the same order, the values of `O=C(COC(=O)c1ccccc1O)Nc1cccc(S(=O)(=O)N2CCCC2)c1` are 2.91 µM (active) and -0.622%.
For `Cc1cc(C)nc(N2CCN(C(=O)CCC(=O)Nc3nnc(C(C)C)s3)CC2)n1`, in that order: “inactive” and 0.873%.
In the case of `CC1=CC(C)C2C(=O)N(O)C(=O)C2C1` (centres undefined), the Potency was 20.6 µM (active) and the cell number change was -17.9%.
On to `Cc1ccc(-c2ccc(CCC(=O)O)n2Cc2ccco2)cc1`, for which the Potency entry was “inactive” and the cell number change was 19.5%.
As to `CCOc1ccc(-n2c(SCC(=O)NCc3ccco3)nnc2-c2c[nH]c3ccccc23)cc1`, the Potency result is “inactive”.
For `CCC(C(=O)Nc1cccnc1)n1c(=O)[nH]c2ccccc2c1=O` (centres undefined), the Potency was 18.4 µM (active) and the cell number change is -16%.
Turning to `COc1ccc(CNS(=O)(=O)c2ccc3c(c2)N(C(C)=O)CC(C)S3)cc1` (centres undefined), the Potency result is “inactive” and the cell number change came out at -3.12%.
Turning to `COc1ccc(-c2cc(C(=O)N3CCOCC3)no2)cc1OC`, the Potency result was “inactive” and the cell number change was -3.96%.
Turning to `COc1cc(=O)[nH]c(SC(C)C(=O)Nc2nc3c(s2)CCCC3)n1` (centres undefined), the Potency result was “inactive” and the cell number change turned out to be 7.98%.
On to `CCCN(CCC)S(=O)(=O)c1ccc2c(c1)CCCN2C(C)=O`, for which the Potency result was “inactive” and the cell number change amounted to -13.4%.
For `COCCCn1c(-c2ccc(OC)cc2)nc2nc3ccccc3nc21`, in that order: “inactive” and 5.75%.
`CC(=O)NC(C)C(=O)OCc1ccc(Cl)cc1Cl` (centres undefined): the Potency result is “inactive”.
As for `COc1ccccc1C1(CC(=O)O)CCOC(C(C)C)C1` (centres undefined), the Potency entry was “inactive” and the cell number change is -4.59%.
For `CS(=O)(=O)Nc1ccc(C(=O)NC2CCCC2)cc1`, the Potency is 2.91 µM (active) and the cell number change is -0.712%.
Consider `CCc1nc(C)cn1S(=O)(=O)c1ccc([N+](=O)[O-])cc1`, for which the Potency result was “inactive” and the cell number change worked out at 7.81%.
For `CCOC(=O)NCc1ccc2[nH]c(C)cc2c1`, the Potency result was “inactive” and the cell number change turned out to be 16.1%.
On to `COc1ccc(CC(=O)Nc2cccc(S(=O)(=O)N3CCCCCC3)c2)cc1OC`, for which the Potency is 20.6 µM (active) and the cell number change is -6.09%.
Take `Cc1ccccc1NS(=O)(=O)c1ccc(C(=O)N2CCN(S(=O)(=O)c3ccccc3)CC2)cc1`: the Potency is 3.26 µM (active) and the cell number change was -28%.
On to `COc1ccc(CCNC(=O)COc2ccc(S(=O)(=O)N3CCOCC3)cc2)cc1`, for which the Potency entry was “inactive”.
Take `CCOc1ccc(NC(=O)CSc2nc(N3CCOCC3)nc(N3CCOCC3)n2)cc1`: the Potency result is “inactive” and the cell number change was 4.32%.
As for `CC(=O)Nc1ccc(S(=O)(=O)NCC(=O)OCC(=O)N2CCCc3ccccc32)cc1`, the Potency entry was “inactive” and the cell number change came out at -6.74%.
As to `O=C(Nc1c(Cl)ccc2nsnc12)c1ccc([N+](=O)[O-])o1`, the Potency result is “inactive” and the cell number change stood at 11.1%.
Consider `CC(=O)c1cccc(NC(=O)C2CC(=O)N(Cc3ccccc3)C2)c1` (centres undefined), for which the Potency result is “inactive”.
As to `CCOC(=O)CN1C(=O)C2(OCCCO2)c2cc(Br)ccc21`, the Potency result was “inactive” and the cell number change was -7.87%.
In the case of `COc1cc(C(=O)NC(c2ccccc2)c2ccccc2)cc(Cl)c1OC`, the Potency result is “inactive” and the cell number change is 14.2%.
For `CC(=O)Nc1ccc2oc(-c3ccccc3)nc2c1`, the Potency entry is “inactive” and the cell number change is 17.7%.
For `COc1cccc2cc(C(=O)NCc3ccccc3Br)c(=O)oc12`, in that order: “inactive” and 1.66%.
With `Cc1ccc(-c2nnc(SCC(=O)Nc3ccc(N4CCOCC4)cc3)o2)cc1`, the Potency result is “inactive” and the cell number change worked out at -5.45%.
As to `COc1ccccc1NC(=O)Cc1cccc2ccccc12`, the Potency entry is “inactive” and the cell number change is -14.6%.
For `C(=N\Nc1nc2ccccc2[nH]1)/c1ccccc1`, in that order: “inactive” and -28.7%.
Take `CSc1nc(SCC(=O)O)c2c3c(sc2n1)COC(C)(C)C3`: the Potency entry is “inactive” and the cell number change was found to be 9.24%.
`COc1cc(/C=N/NC(=O)c2ccc(CN3C(=O)c4cccc5cccc3c45)cc2)cc(OC)c1O`: the Potency is 3.26 µM (active) and the cell number change is -19.2%.
Take `Cn1cnc(S(=O)(=O)N2CCN(c3cccc(C(F)(F)F)c3)CC2)c1`: the Potency result is “inactive” and the cell number change came out at 3.98%.
Regarding `O=C(Nc1cccc2ncccc12)c1cccnc1`, the Potency result is “inactive” and the cell number change came to 4.51%.
For `CCC(O)(CC)C(=O)NN(C(=O)CCl)c1ccccc1`, in that order: 20.6 µM (active) and -5.65%.
For `CCOC(=O)N1CCN(CC(O)COc2c(C)cc(C)cc2C)CC1` (centres undefined), the Potency entry was “inactive” and the cell number change was 5%.
As for `Cc1ccc(-n2c(C)cc(/C=N/NC(=O)c3ccncc3)c2C)cc1`, the Potency result is “inactive”.
As to `COc1cc(OC)cc(-c2c(-c3cccs3)c3cc(-c4ccc(N(C)C)nc4)ccc3n2C)c1`, the Potency result was “inactive” and the cell number change was 14.6%.
For `C/C(=N\NC(=O)c1ccn(C)n1)c1ccc(NC(=O)C2CCC2)cc1`, in that order: 13 µM (active) and -21.2%.
Consider `COCCCNC(=O)Cc1c(C)c2cc3c(cc2oc1=O)OC(C)(C)CC3`, for which the Potency result was “inactive” and the cell number change is -2.78%.
